Among the data in PubChem BioAssay (NCI) are growth values, retold here.

This is part of a sample that, as a whole, favours compounds with a hit. Of some 83,000 tested, about 20% had one in any assay.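 Single-concentration screen, 48 h exposure, 96-well plates. Endpoint: percent growth. Below 10 = active.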 A number with no mark means an inactive call. Active and inactive are the calls of the source.

Test systems include T-47D breast; BT-549 breast; MDA-MB-435 melanoma; SW-620 colon; MCF7 breast; HCT-116 colon; HCC-2998 colon; KM12 colon.
Assay in all cases: NCI-60 one-dose screen, 48 h (100 = growth as untreated, 0 = no growth, -100 = all killed)
Common to all, as to details: 10 µM unless noted

Turning to `N#CC1=C(N)Oc2c(sc3c(Br)cccc23)C1c1ccc(Br)cc1` (stereo not drawn), the growth is 23.3% with T-47D breast; 48.3% in the experiment with BT-549 breast; -53% (active) in the experiment with MDA-MB-435 melanoma; 24.4% with SW-620 colon; 10.9% in the experiment with MCF7 breast; 26.6% with HCT-116 colon. Also, the growth in the experiment with HCC-2998 colon is 12.9%; with KM12 colon it was 17.8%.
For the molecule `c1ccc2cc(C[n+]3ccn(CCCCCCCCCCCCn4cc[n+](Cc5ccc6ccccc6c5)c4)c3)ccc2c1`, the growth in the experiment with T-47D breast was -53.1% (active); with BT-549 breast, -82.8% (active); in the experiment on MDA-MB-435 melanoma, -97.1% (active); with SW-620 colon it was -55.7% (active); in the experiment with MCF7 breast it was -70.5% (active); in the experiment on HCT-116 colon, -61.8% (active). In addition, the growth is -83.4% (active) with HCC-2998 colon and -86.9% (active) in the experiment on KM12 colon.
On to `c1ccc(CO[C@H]2CO[C@H]3[C@@H]2OC[C@@H]3Oc2ccc(Nc3ncnc4ccsc34)cc2)cc1`, for which the growth in the experiment with T-47D breast was 38.9%; in the experiment on BT-549 breast, 68.9%; in the experiment on MDA-MB-435 melanoma, 83.9%; in the experiment on SW-620 colon it was 87.6%; in the experiment on MCF7 breast, 64.9%; in the experiment with HCT-116 colon, 68.9%. For the same molecule, the growth in the experiment on HCC-2998 colon was 104%; in the experiment with KM12 colon it was 86.2%.
For the molecule `COC(=O)[C@H](C)NC(=O)NC(=O)NC(=O)CI`, the growth in the experiment with T-47D breast was 44.6%; in the experiment on BT-549 breast it was 84.3%; in the experiment with MDA-MB-435 melanoma, 63%; with SW-620 colon, -33.4% (active); with MCF7 breast, 17.7%; in the experiment on HCT-116 colon it was 98.6%. Also, the growth was 94.6% in the experiment on HCC-2998 colon and 98.5% with KM12 colon.
`Brc1ccc2[nH]cc(-c3nc(-c4c[nH]c5ccncc45)cs3)c2c1`: the growth was -48.3% (active) in the experiment with T-47D breast; 87.8% in the experiment with BT-549 breast; -90.8% (active) in the experiment with MDA-MB-435 melanoma; -76.7% (active) in the experiment on SW-620 colon; -63.3% (active) in the experiment on MCF7 breast; -93.7% (active) with HCT-116 colon. Moreover, the growth is -79.3% (active) with HCC-2998 colon and -81.9% (active) with KM12 colon.
In the case of `COC(=O)/C=C1\S/C(=N\Nc2ccc([N+](=O)[O-])cc2[N+](=O)[O-])N(C2CCCCC2)C1=O`, the growth in the experiment with T-47D breast is 12.9%; in the experiment on BT-549 breast, 86%; in the experiment with MDA-MB-435 melanoma, 79%; in the experiment with SW-620 colon, 22.7%; in the experiment with MCF7 breast it was 23.1%; in the experiment on HCT-116 colon it was 29.8%. The growth in the experiment with HCC-2998 colon is 63.1%; in the experiment on KM12 colon, 45.9%.
For `CN(C)c1ccc2nc3ccc(=[N+](C)C)c([N+](=O)[O-])c-3sc2c1`, the growth in the experiment on T-47D breast is 10.3%; in the experiment with BT-549 breast, 40.5%; with MDA-MB-435 melanoma it was 41.9%; in the experiment on SW-620 colon it was 24.4%; with MCF7 breast, 7.94% (active); in the experiment with HCT-116 colon, 20.7%. For the same molecule, the growth in the experiment with HCC-2998 colon was 42.7%; in the experiment with KM12 colon, 34.6%.
`COc1cccc(Cc2cc(-c3ccccc3)nn(CC(=O)c3ccccc3)c2=O)c1`: the growth was 72.5% in the experiment on T-47D breast; 64.5% with BT-549 breast; 61.2% in the experiment on MDA-MB-435 melanoma; 55.1% in the experiment with SW-620 colon; 45.9% in the experiment with MCF7 breast; 68.9% in the experiment on HCT-116 colon. Besides, the growth is 84.7% in the experiment with HCC-2998 colon and 57.8% in the experiment with KM12 colon.
As for `C/C(=C(/c1ccccc1)c1ccc(N2C(=O)c3cccc4c(N5CCN(C)CC5)ccc(c34)C2=O)cc1)c1ccccc1`, the growth in the experiment with T-47D breast is 65.3%; in the experiment with BT-549 breast, 99.6%; in the experiment with MDA-MB-435 melanoma, 88.2%; in the experiment on SW-620 colon, 80.2%; in the experiment on MCF7 breast, 59%; with HCT-116 colon it was 49.4%. Moreover, the growth in the experiment on HCC-2998 colon is 99.8%; with KM12 colon, 79.8%.
With `O=C1c2ccccc2NC(n2sc3ccccc3c2=O)N1c1ccccc1` (stereo not drawn), the growth was 96.4% with T-47D breast; 104% in the experiment with BT-549 breast; 111% in the experiment with MDA-MB-435 melanoma; 104% in the experiment with SW-620 colon; 94.3% with MCF7 breast; 95.7% in the experiment with HCT-116 colon. For the same molecule, the growth with HCC-2998 colon is 103%; in the experiment with KM12 colon it was 92.9%.
On to `c1ccc(Cc2nn3cc(-c4ccccc4)nc3s2)cc1`, for which the growth was 87.6% in the experiment on T-47D breast; 102% in the experiment on BT-549 breast; 114% in the experiment with MDA-MB-435 melanoma; 109% in the experiment with SW-620 colon; 87.2% in the experiment on MCF7 breast; 78.9% in the experiment on HCT-116 colon. Further, the growth in the experiment on HCC-2998 colon is 103%; with KM12 colon, 96.5%.
`COc1cc(CCC[P+](c2ccccc2)(c2ccccc2)c2ccccc2)c(OC)c2c1OCO2`: the growth is 13.9% in the experiment with T-47D breast; 15.8% in the experiment on BT-549 breast; 3.48% (active) in the experiment with MDA-MB-435 melanoma; 31.1% with SW-620 colon; 9.9% (active) in the experiment on MCF7 breast; 16.4% in the experiment with HCT-116 colon. The values for the growth with HCC-2998 colon and in the experiment on KM12 colon were 26.7% and 6.93% (active), respectively.
For `COc1ccc(/C=C2\Oc3cc(OCCN4CCC(Cc5ccccc5)CC4)ccc3C2=O)cc1OC`, the growth with T-47D breast is 60.7%; in the experiment with BT-549 breast, 64.2%; in the experiment on MDA-MB-435 melanoma, 76.5%; in the experiment with SW-620 colon, 40.8%; with MCF7 breast, 49.2%; in the experiment with HCT-116 colon, 49%. Moreover, the growth in the experiment on HCC-2998 colon is -2.67% (active); in the experiment on KM12 colon, 68.2%.
Take `O=C1CCC(C(=O)NCCNCCNC(=O)C2CCC(=O)N2)N1` (stereo not drawn): the growth is 85% with T-47D breast; 81.3% in the experiment on BT-549 breast; 104% with MDA-MB-435 melanoma; 94.8% with SW-620 colon; 98.3% with MCF7 breast; 87.8% in the experiment on HCT-116 colon. The growth was 105% with HCC-2998 colon and 102% with KM12 colon.
As to `NC(=O)Nc1ccc2ncnc(Nc3ccc(Cl)cc3)c2c1`, the growth is 61.6% with T-47D breast; 92.4% in the experiment with BT-549 breast; 97.8% in the experiment on MDA-MB-435 melanoma; 99.1% with SW-620 colon; 86.5% in the experiment with MCF7 breast; 96.4% in the experiment with HCT-116 colon. Moreover, the growth with HCC-2998 colon is 97.9%; in the experiment on KM12 colon, 98.5%.
On to `CCCCOc1nc2ccc(OC)cc2cc1-c1cc(-c2ccc(Cl)cc2)nc(-c2ccc(Cl)cc2)c1`, for which the growth with T-47D breast was 97.4%; in the experiment with BT-549 breast, 105%; in the experiment on MDA-MB-435 melanoma, 107%; with SW-620 colon, 102%; in the experiment with MCF7 breast it was 97.5%; in the experiment with HCT-116 colon it was 102%. Further, the growth with HCC-2998 colon was 109%; in the experiment with KM12 colon, 104%.
